Results as given in PubChem BioAssay AID1159580 (chemical genetic matrix, 2015).
“And” between values parts separate entries of the source, which are not always exact repeats. Identical values can stand only once. In all, about 5,500 compounds went through this assay and about 2,000 (36%) were called active. Not shown: some 18% with an inconclusive outcome. Cut-off read from the data, not from the text of the source: active = normalized growth mostly below about 0.91 (no sharp cut-off); inconclusive = no clear call, values can overlap the other calls; inactive = mostly above about 0.92. The list shows a part of the results.

Assay: chemical genetic growth profiling, strain panel (AID 1159580);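 note: tested at 20 µM; growth read once vehicle control cultures reached saturation at 30 °C; 1 = growth at the plate median or of vehicle wells; lower values mean less growth of the strain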
Conditions: S. cerevisiae deletion strains, growth OD

Measured: normalized growth

OC(CCN1CCCCC1)(c1ccccc1)c1ccccc1
inactive: locus YAL021C, strain ccr4, hits give low values 1.01 | locus YAL026C, strain drs2, hits give low values 0.985 | locus YAL030W, strain snc1, hits give low values 0.99 | locus YBL061C, strain skt5, hits give low values 0.986 | locus YBR009C, strain hhf1, hits give low values 0.939 | locus YBR021W, strain FUR4, hits give low values 1.02 | locus YBR023C, strain chs3, hits give low values 0.99 | locus YBR171W, strain sec66, hits give low values 0.987 | locus YBR229C, strain ROT2, hits give low values 1 | locus YBR231C, strain swc5, hits give low values 1.01 | locus YBR279W, strain paf1, hits give low values 0.995 | locus YCL011C, strain gbp2, hits give low values 0.969 | locus YCL016C, strain dcc1, hits give low values 0.975 | locus YCL029C, strain bik1, hits give low values 1.01 | locus YCL061C, strain MRC1, hits give low values 1 | locus YCL069W, strain vba3, hits give low values 0.977 | locus YCR088W, strain abp1, hits give low values 0.983 | locus YDL005C, strain med2, hits give low values 1.01 | locus YDL035C, strain GPR1, hits give low values 1.04 | locus YDL040C, strain nat1, hits give low values 0.992 | locus YDL074C, strain BRE1, hits give low values 1.03 | locus YDL101C, strain DUN1, hits give low values 1.01 | locus YDL134C, strain PPH21, hits give low values 1.03 | locus YDL185W, strain tfp1, hits give low values 1.01 | locus YDL192W, strain arf1, hits give low values 1.02 | locus YDR001C, strain nth1, hits give low values 0.989 | locus YDR069C, strain doa4, hits give low values 0.997 | locus YDR101C, strain arx1, hits give low values 0.993 | locus YDR137W, strain rgp1, hits give low values 1.01 | locus YDR159W, strain sac3, hits give low values 1.01 | locus YDR162C, strain NBP2, hits give low values 1.01 | locus YDR195W, strain ref2 1.02 | locus YDR297W, strain sur2, hits give low values 0.984 | locus YDR318W, strain mcm21, hits give low values 1.01 | locus YDR334W, strain swr1, hits give low values 0.99 | locus YDR335W, strain msn5, hits give low values 0.986 | locus YDR388W, hits give low values 1.01 | locus YDR392W, strain spt3, hits give low values 0.886 | locus YDR502C, strain sam2, hits give low values 1 | locus YEL003W, strain gim4, hits give low values 0.98 | locus YEL037C, strain rad23, hits give low values 0.985 | locus YEL061C, strain CIN8 (second series), hits give low values 0.977 | locus YEL061C, strain CIN8, hits give low values 1.01 | locus YER015W, strain faa2, hits give low values 0.994 | locus YER016W, strain bim1, hits give low values 0.997 | locus YER110C, hits give low values 1.01 | locus YER111C, strain swi4, hits give low values 0.983 | locus YER155C, strain BEM2 (second series), hits give low values 0.995 | locus YER155C, strain BEM2, hits give low values 1 | locus YER167W, strain BCK2, hits give low values 1.01 | locus YFR010W, strain ubp6, hits give low values 0.987 | locus YGL078C, strain dbp3, hits give low values 1 | locus YGL086W, strain mad1, hits give low values 1 | locus YGL167C, strain pmr1, hits give low values 0.984 | locus YGL173C, strain kem1, hits give low values 0.986 | locus YGL227W, strain vid30, hits give low values 0.989 | locus YGL240W, strain doc1, hits give low values 1.02 | locus YGL248W, strain PDE1, hits give low values 1.01 | locus YGL253W, strain hxk2, hits give low values 1.02 | locus YGR078C, strain PAC10, hits give low values 1.01 | locus YGR135W, strain pre9, hits give low values 1.01 | locus YGR252W, strain gcn5, hits give low values 1.01 | locus YHR013C, strain ard1, hits give low values 1.01 | locus YHR027C, strain rpn1, hits give low values 0.99 | locus YHR030C, strain SLT2, hits give low values 1.01 and 1.03 | locus YHR079C, strain IRE1 (second series), hits give low values 1.01 | locus YHR079C, strain IRE1, hits give low values 1.03 | locus YHR094C, strain hxt1, hits give low values 1.01 | locus YHR129C, strain ARP1, hits give low values 1 | locus YHR142W, strain chs7, hits give low values 0.946 | locus YHR200W, strain rpn10, hits give low values 1.01 | locus YIL066C, strain RNR3, hits give low values 1.01 | locus YIL073C, strain SPO22, hits give low values 1.09 | locus YIL125W, strain kgd1, hits give low values 1.01 | locus YIR030C, strain dcg1, hits give low values 1.01 | locus YJL092W, strain hpr5, hits give low values 0.988 | locus YJL095W, strain BCK1 (second series), hits give low values 0.982 | locus YJL095W, strain BCK1, hits give low values 0.996 and 1.05 | locus YJL115W, strain asf1, hits give low values 0.982 | locus YJL129C, strain trk1, hits give low values 0.987 | locus YJL134W, strain LCB3, hits give low values 1 | locus YJL154C, strain vps35, hits give low values 0.984 | locus YJL164C, strain tpk1, hits give low values 0.967 | locus YJL166W, strain qcr8, hits give low values 1 | locus YJL168C, strain set2, hits give low values 1.01 | locus YJL187C, strain SWE1 (second series), hits give low values 1.01 | locus YJL187C, strain SWE1, hits give low values 0.996 | locus YJR043C, strain POL32, hits give low values 1.04 | locus YJR066W, strain TOR1, hits give low values 0.938
